PubChem BioAssay (NCI)
The panel holds about 83,000 compounds, 20% with a hit somewhere; the sample as a whole holds those more often.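 Single-concentration screen, 48 h exposure, 96-well plates. Endpoint: percent growth. Below 10 = active.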 A number with no mark means an inactive call. Calls of active or inactive are those of the source.

Columns and labels:
Assay in all cases: NCI-60 one-dose screen, 48 h (100 = growth as untreated, 0 = no growth, -100 = all killed)
Settings in all cases: 10 µM unless noted
NCI-H23 lung = test system: NCI-H23 lung
NCI-H226 lung = test system: NCI-H226 lung
NCI-H322M lung = test system: NCI-H322M lung
HOP-62 NSCLC = test system: HOP-62 NSCLC
NCI-H460 lung = test system: NCI-H460 lung
HOP-92 NSCLC = test system: HOP-92 NSCLC
NCI-H522 lung = test system: NCI-H522 lung
A549/ATCC NSCLC = test system: A549/ATCC NSCLC
786-0 renal = test system: 786-0 renal
COLO 205 colon = test system: COLO 205 colon
DU-145 prostate = test system: DU-145 prostate
K-562 leukemia = test system: K-562 leukemia
MALME-3M melanoma = test system: MALME-3M melanoma
MDA-MB-231 breast = test system: MDA-MB-231 breast
RXF 393 renal = test system: RXF 393 renal
SF-268 CNS = test system: SF-268 CNS
SF-295 CNS = test system: SF-295 CNS
SF-539 CNS = test system: SF-539 CNS
UACC-257 melanoma = test system: UACC-257 melanoma
M14 melanoma = test system: M14 melanoma

Structure (SMILES)	growth (NCI-H23 lung)	growth (NCI-H226 lung)	growth (NCI-H322M lung)	growth (HOP-62 NSCLC)	growth (NCI-H460 lung)	growth (HOP-92 NSCLC)	growth (NCI-H522 lung)	growth (A549/ATCC NSCLC)	growth (786-0 renal)	growth (COLO 205 colon)	growth (DU-145 prostate)	growth (K-562 leukemia)	growth (MALME-3M melanoma)	growth (MDA-MB-231 breast)	growth (RXF 393 renal)	growth (SF-268 CNS)	growth (SF-295 CNS)	growth (SF-539 CNS)	growth (UACC-257 melanoma)	growth (M14 melanoma)
Nc1c(C(=O)Nc2ccncc2)sc2nc3c(cc12)CCCCCC3	88.6%	80.4%	80.6%	96.6%	89.9%	67.1%	81.6%	76.7%	74.6%	104%	93.2%	64%	108%	103%	88.5%	100%	82.3%	79.9%	91.1%	100%
Cc1ccc(-c2cc(-c3ccc(Cl)cc3)nc(NC(=O)c3cccnc3)n2)cc1	96.5%	98.6%	98.5%	114%	102%	117%	93.5%	105%	102%	109%	106%	87.6%	111%	91.3%	94.1%	97.6%	103%	106%	121%	109%
Cn1cc(-c2csc(-c3ccc(Cl)cc3)n2)c2cccnc21	-49.3% [100 µM] (active)	-14.3% [100 µM] (active)	-8.35% [100 µM] (active)	-53.7% [100 µM] (active)	-16.4% [100 µM] (active)	-69.2% [100 µM] (active)	9.55% [100 µM] (active)	9.96% [100 µM] (active)	-61.4% [100 µM] (active)	-65.8% [100 µM] (active)	-70.5% [100 µM] (active)	3.35% [100 µM] (active)	-9.47% [100 µM] (active)	-46.5% [100 µM] (active)	-7.46% [100 µM] (active)	-33.6% [100 µM] (active)	-20.3% [100 µM] (active)	-63.8% [100 µM] (active)	-35.6% [100 µM] (active)	-62.3% [100 µM] (active)
Fc1cc(F)cc(C(c2c[nH]c3ccccc23)c2c[nH]c3ccccc23)c1	89.4%	103%	86.1%	91.1%	97.8%	89.4%	75%	82%	98%	97.8%	105%	118%	130%	86.6%	115%	97.6%	78.6%	106%	99.8%	98%
c1cnc2[nH]cc(-c3csc(-c4cn(CCCN5CCOCC5)c5ccccc45)n3)c2c1	68.1%	61.5%	80.2%	48.7%	45.4%	12%	56.9%	54.4%	28.4%	31.2%	82%	1.22% (active)	61.1%	27.1%	24.9%	52.3%	16.7%	52.9%	85%	14.5%
CN(Cc1ccc(C(F)(F)F)cc1)CC(O)C(=O)Nc1ccc(Cl)cc1 (stereo not given)	-50.9% (active)	51.8%	42.4%	-37.8% (active)	18.3%	-0.362% (active)	-51.4% (active)	19.6%	-48.4% (active)	-68.6% (active)	-51.4% (active)	-36% (active)	12.8%	26%	12.9%	31.9%	-69.5% (active)	21.9%	1.78% (active)	-49.8% (active)
COc1ccc(C(=S)N2CCN(c3ccccc3Cl)CC2)cc1OC	117%	98.1%	86.6%	90.9%	115%	86%	85.8%	115%	97.5%	99.5%	111%	106%	90.8%	102%	111%	99.4%	91.7%	99.4%	104%	92.8%
CCOC(=O)/C=C1\S/C(=N\Nc2cc(=O)[nH]c3ccc(Cl)cc23)N(c2ccccc2)C1=O	90.5%	89.6%	98.6%	88%	102%	91.7%	79.7%	105%	93.8%	65%	96.7%	54.1%	92.6%	92.2%	77.2%	96%	102%	99.6%	95.6%	87.3%
Fc1cc2c(cc1Cl)N(c1ncnc3ccc(-c4cnc5[nH]ncc5c4)cc13)CC2	73.3%	49.5%	52.1%	54.8%	54.7%	34.5%	55.9%	44%	65%	79.2%	56.2%	77.5%	77.3%	52.7%	38.5%	57.3%	72.9%	68.2%	86.3%	85.5%
C=C(C)[C@@H]1CC[C@]2(C)[C@H](CC=C3[C@@H]4[C@H](C)[C@@H](C)CC[C@]4(CO)CC[C@]32C)[C@@]1(C)CCCN	60.9%	84.5%	43.7%	-63.1% (active)	-81.9% (active)	4.6% (active)	-41.8% (active)	-31.6% (active)	39.3%	-57.2% (active)	28.4%	1.75% (active)	-79.1% (active)	3.87% (active)	21.7%	59%	77.2%	13%	-56.7% (active)	-46.2% (active)
C#CCOc1ccc2ncnc(Nc3ccc(NC(=O)CCl)cc3)c2c1	-39% (active)	47.6%	51.6%	21.4%	-46.4% (active)	-7.62% (active)	-77.9% (active)	18.7%	-65.3% (active)	-8.04% (active)	18.1%	0.218% (active)	-74.5% (active)	-0.398% (active)	-59.9% (active)	-7.47% (active)	60.6%	-81.8% (active)	38.8%	4.03% (active)
Cc1cc(Cl)ccc1Nc1nc(C(F)(F)F)ccc1C(=O)N/N=C/c1ccc([N+](=O)[O-])cc1	-1.74% (active)	6.08% (active)	-18.6% (active)	-33.6% (active)	-34.3% (active)	-31.6% (active)	-13.3% (active)	-15.3% (active)	-61.2% (active)	-65.6% (active)	5.82% (active)	-1.48% (active)	-13.5% (active)	-51.5% (active)	5.4% (active)	13.8%	-56.4% (active)	3.77% (active)	-13.1% (active)	26.9%
COc1cc(/C=C\c2cc(/C=C\c3ccc(O)c(OC)c3)n(C(=O)COc3ccc(Cl)cc3Cl)n2)ccc1O	14.1%	26.5%	40.8%	11.3%	9.28% (active)	12.5%	-28.7% (active)	10.6%	13.7%	82.4%	16.5%	4.41% (active)	12.1%	10.1%	-9.98% (active)	20.2%	23.1%	8.64% (active)	41.9%	4.34% (active)
Cc1ccc(Cc2cnc(NC(=O)c3cc(Br)cs3)s2)cc1	73.1%	73.1%	79.7%	50.8%	46.7%	59.1%	34.3%	51%	67.8%	80%	84.9%	15%	56.5%	70.9%	71.4%	71.7%	43.8%	66.4%	79.5%	30.4%
Brc1c2c(c(Br)c3ccccc13)CCCC2	97.7%	85.8%	99.6%	84%	111%	80.9%	75.5%	79.7%	102%	102%	110%	94.7%	108%	91%	101%	104%	101%	102%	89.8%	99.1%
